{"source": "the supplement of paper PMC11219838"}
{"system": "Caenorhabditis elegans L1 (N2)", "assay": "survival and reproduction score of C. elegans L1 (0: 0-10 living worms, 1: 11-20, 2: 21-50, 3: >50, 4: overgrown) (score 0-4); higher = more worms, less nematicidal, active = 1 or less; extreme values may be limits of the assay", "details": "60 µM; 6 days; temperature: 20 °C", "summary_of_the_method": "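In liquid NGM with E. coli HB101, approximately 20 synchronized C. elegans N2 L1s per 96-well well were exposed to compound at 60 µM final (0.6% v/v DMSO) for 6 days at 20 °C with shaking at 200 rpm in sealed plates. Survival and reproduction were judged under a dissection microscope as an ordinal rating of living worms per well. Ratings went from 0 (0–10 worms) to 4 (overgrown, starved) and were averaged over two biological replicates.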"}
{"compound": "c1ccc(COc2cccc(-c3nc(-c4ccccn4)no3)c2)cc1", "survival and reproduction score": "4 (inactive)"}
{"compound": "Cc1cccc(OCc2nc(-c3ccccc3)no2)c1", "survival and reproduction score": "1.5 (inactive)"}
{"compound": "c1coc(-c2nc(-c3cccs3)no2)c1", "survival and reproduction score": "0 (active)"}
{"compound": "COc1ccc(-c2nnc(SCC(=O)Nc3ccc(Cl)c(Br)c3)o2)cc1", "survival and reproduction score": "4 (inactive)"}
{"compound": "COc1cccc(-c2nnc(SCC(=O)NC3CCCCC3)o2)c1", "survival and reproduction score": "4 (inactive)"}
{"compound": "O=C(CSc1nnc(-c2ccco2)o1)c1ccccc1", "survival and reproduction score": "4 (inactive)"}
{"compound": "Clc1ccc(OCc2nc(-c3ccc4c(c3)OCO4)no2)cc1", "survival and reproduction score": "4 (inactive)"}
{"compound": "Cc1ccccc1-c1nc(-c2ccc(Cl)cc2)no1", "survival and reproduction score": "0 (active)"}
{"compound": "C=CCSc1nnc(-c2ccc(Br)cc2)o1", "survival and reproduction score": "0 (active)"}
{"compound": "Cc1cc(OCc2nc(-c3ccncc3)no2)cc(C)c1Cl", "survival and reproduction score": "4 (inactive)"}
{"compound": "Cc1ccc(C(=O)Nc2ccccc2-c2nc(-c3cccnc3)no2)cc1C", "survival and reproduction score": "4 (inactive)"}
{"compound": "N#Cc1ccccc1CSc1nnc(-c2ccco2)o1", "survival and reproduction score": "4 (inactive)"}
{"compound": "CC(C)c1ccc(NC(=O)CSc2nnc(-c3ccc(Br)cc3)o2)cc1", "survival and reproduction score": "4 (inactive)"}
{"compound": "Cc1ccc(-c2nc(-c3cccc(C)c3)no2)cc1", "survival and reproduction score": "1 (active)"}
{"compound": "COc1ccc(Cl)cc1-c1nc(-c2ccccc2C)no1", "survival and reproduction score": "4 (inactive)"}
{"compound": "COc1ccccc1-c1nnc(SCC(=O)Nc2ccc(Br)cn2)o1", "survival and reproduction score": "4 (inactive)"}
{"compound": "CCc1ccc(NC(=O)CSc2nnc(-c3ccco3)o2)cc1", "survival and reproduction score": "4 (inactive)"}
{"compound": "Cc1cc(Cl)ccc1OCc1nc(-c2ccccc2)no1", "survival and reproduction score": "4 (inactive)"}
{"compound": "c1cncc(-c2noc(-c3cccc4ccccc34)n2)c1", "survival and reproduction score": "4 (inactive)"}
{"compound": "CN(C)c1ccc(-c2nnc(SCc3ccccc3)o2)cc1", "survival and reproduction score": "4 (inactive)"}
{"compound": "O=C(CSc1nnc(-c2ccc(Br)cc2)o1)Nc1cccc2ccccc12", "survival and reproduction score": "4 (inactive)"}
{"compound": "COC(=O)c1ccc(Cl)c(NC(=O)CSc2nnc(-c3ccc(Cl)cc3)o2)c1", "survival and reproduction score": "4 (inactive)"}
{"compound": "Cc1ccc(-c2noc(C3CCCCC3)n2)cc1", "survival and reproduction score": "0 (active)"}
{"compound": "Cc1ccccc1OCc1nc(-c2ccc3c(c2)OCO3)no1", "survival and reproduction score": "4 (inactive)"}
{"compound": "CC(Sc1nnc(-c2cccnc2)o1)C(=O)c1ccccc1", "note": "(stereo not drawn)", "survival and reproduction score": "4 (inactive)"}
{"compound": "CCOc1ccccc1-c1nnc(SCC(=O)Nc2nccs2)o1", "survival and reproduction score": "4 (inactive)"}
{"compound": "COc1ccc(-c2noc(-c3ccc(Cl)cc3)n2)cc1", "survival and reproduction score": "3 (inactive)"}
{"compound": "CCn1c(SCc2nc(-c3ccccc3)no2)nc2ccccc21", "survival and reproduction score": "4 (inactive)"}
{"compound": "COc1ccc(-c2nnc(SCC(=O)c3ccc(C)o3)o2)cc1", "survival and reproduction score": "2 (inactive)"}
{"compound": "CCOc1ccc(-c2nc(-c3ccccc3)no2)cc1", "survival and reproduction score": "4 (inactive)"}
{"compound": "CCOC(=O)c1c(NC(=O)CSc2nnc(-c3ccccc3OCC)o2)sc(C(C)=O)c1C", "survival and reproduction score": "4 (inactive)"}
{"compound": "Fc1ccc(CSc2nnc(-c3ccccn3)o2)cc1", "survival and reproduction score": "4 (inactive)"}
{"compound": "CCOc1ccccc1-c1nc(-c2cccc(C)c2)no1", "survival and reproduction score": "4 (inactive)"}
{"compound": "Cc1cc(OCc2nc(-c3ccncc3)no2)c(C)cc1Br", "survival and reproduction score": "4 (inactive)"}
{"compound": "O=C(CSc1nnc(-c2ccco2)o1)Nc1cccc2ccccc12", "survival and reproduction score": "4 (inactive)"}
{"compound": "COc1nc(C)ccc1-c1noc(-c2ccc(F)cc2)n1", "survival and reproduction score": "4 (inactive)"}
{"compound": "Cc1ccc(OCc2nc(-c3ccccc3Cl)no2)cc1C", "survival and reproduction score": "2 (inactive)"}
{"compound": "Brc1ccccc1-c1nc(-c2ccccn2)no1", "survival and reproduction score": "2 (inactive)"}
